Values without a mark were called inactive. For part of these data: Entries with a potency or affinity are not part of this list. Activity calls are given as the source filed them. Unless noted, the rule behind the calls is not given here.

A short description of experiment [1]: antimalarial activity against Dd2 strain (AID 2302;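 active = growth inhibition above 50% at the single 2 µM test dose, taken to imply half-maximal potency below 2 µM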;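 note: 0% = DMSO untreated growth and 100% = chloroquine plus artemisinin killed control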). As to conditions: P. falciparum Dd2 in RBCs, LDH growth readout, 72 h; at 2 µM; stronger effect = higher value.
Experiment [2] is described as follows: HepG2 cytotoxicity, primary screen, cytotoxicity control for P. falciparum antimalarial project, cell-based, ATP luminescence (AID 2303;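 active = inhibition above 50%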;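 note: 0% = DMSO wells and 100% = digitonin-killed cells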). As to conditions: HepG2 viability, 24-48 h, at 10 µM, stronger effect = higher value.
Experiment [3] addresses L-lactate dehydrogenase (Plasmodium falciparum (isolate CDC / Honduras)) (UniProt Q27743). Kind of experiment: PfLDH activity inhibition – cell lysate, 3D7 strain, counter-screen for P. falciparum growth inhibition project (AID 2304).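 Note: 0% = vehicle and 100% = reference inhibitor.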 As to conditions: P. falciparum 3D7 crude extract, LDH APAD/NBT absorbance; at 2 µM; stronger effect = higher value.
Experiment [4] in a line: inhibition of 3D7 malaria parasite growth – strain 3D7 (AID 2306).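 Note: 0% = DMSO wells and 100% = chloroquine plus artemisinin control wells.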 As to conditions: P. falciparum 3D7 erythrocytic growth, LDH absorbance, 72 h; at 2 µM; stronger effect = higher value.
Experiment [5] deals with Calcium-dependent protein kinase 1 (Plasmodium falciparum (isolate 3D7)) (UniProt P62344). Kind of experiment: PfCDPK1 kinase inhibitors, biochemical, TCAMS library (AID 1159585; cut-off not given, nearly all actives have IC50 up to about 0.98 µM;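 note: inhibitors leave more ATP so luminescence rises with inhibition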). As to conditions: recombinant PfCDPK1, Kinase-Glo ATP depletion luminescence. On the technique in general: In Kinase-Glo more light means more ATP remaining.
The target in experiment [6] is Plasmodium falciparum protein kinase 6 (PK6, PF3D7_1337100) (UniProt Q8IDW1). The experiment can be described thus: PfPK6 kinase inhibitors, biochemical, TCAMS library (AID 1159586). To be noted: recombinant PfPK6, Kinase-Glo ATP depletion luminescence.
Experiment [7] has as its target Protein kinase 7 (PK7), Plasmodium falciparum 3D7 (PF3D7_0213400) (UniProt Q7YTF7). Kind of experiment: inhibition of Plasmodium PK7 catalytic activity – biochemical, TCAMS antimalarial set, Kinase-Glo luminescence (AID 1159587). As to conditions: recombinant PfPK7, Kinase-Glo ATP depletion luminescence.
Experiment [8] deals with Calcium-dependent protein kinase 4 (Plasmodium falciparum (isolate 3D7)) (UniProt Q8IBS5). Kind of experiment: PfCDPK4 kinase inhibitors, biochemical, TCAMS library (AID 1159588; cut-off not given, nearly all actives have IC50 up to about 0.91 µM). To be noted: recombinant PfCDPK4, Kinase-Glo ATP depletion luminescence.
Chain of Calcium-dependent protein kinase 4 (Plasmodium falciparum (isolate 3D7)) (Q8IBS5 whole entry, looked up): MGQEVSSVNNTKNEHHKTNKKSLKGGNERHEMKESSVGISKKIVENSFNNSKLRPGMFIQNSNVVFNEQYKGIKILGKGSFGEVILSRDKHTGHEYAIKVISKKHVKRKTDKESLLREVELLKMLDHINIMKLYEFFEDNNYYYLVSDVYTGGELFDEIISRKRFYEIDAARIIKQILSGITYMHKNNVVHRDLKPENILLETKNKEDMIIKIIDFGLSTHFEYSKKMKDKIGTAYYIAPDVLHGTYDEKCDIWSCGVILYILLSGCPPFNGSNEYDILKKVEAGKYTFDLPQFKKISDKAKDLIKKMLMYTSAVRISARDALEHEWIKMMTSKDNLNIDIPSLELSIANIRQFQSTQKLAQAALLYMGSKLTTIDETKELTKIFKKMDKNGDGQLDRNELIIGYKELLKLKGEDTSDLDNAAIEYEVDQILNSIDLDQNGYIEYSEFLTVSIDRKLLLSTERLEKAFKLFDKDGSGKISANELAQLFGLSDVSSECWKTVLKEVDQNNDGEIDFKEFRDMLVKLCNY

Chain of Plasmodium falciparum protein kinase 6 (PK6, PF3D7_1337100) (Q8IDW1 1-305): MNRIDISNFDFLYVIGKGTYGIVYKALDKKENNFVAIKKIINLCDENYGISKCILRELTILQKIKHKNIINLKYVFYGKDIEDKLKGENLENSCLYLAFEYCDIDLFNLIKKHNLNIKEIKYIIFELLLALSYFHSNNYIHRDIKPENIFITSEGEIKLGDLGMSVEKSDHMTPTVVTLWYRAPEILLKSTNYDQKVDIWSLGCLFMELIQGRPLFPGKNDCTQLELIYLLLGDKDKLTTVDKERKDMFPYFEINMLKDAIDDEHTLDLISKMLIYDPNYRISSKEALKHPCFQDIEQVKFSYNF
Chain of Protein kinase 7 (PK7), Plasmodium falciparum 3D7 (PF3D7_0213400) (Q7YTF7 1-343): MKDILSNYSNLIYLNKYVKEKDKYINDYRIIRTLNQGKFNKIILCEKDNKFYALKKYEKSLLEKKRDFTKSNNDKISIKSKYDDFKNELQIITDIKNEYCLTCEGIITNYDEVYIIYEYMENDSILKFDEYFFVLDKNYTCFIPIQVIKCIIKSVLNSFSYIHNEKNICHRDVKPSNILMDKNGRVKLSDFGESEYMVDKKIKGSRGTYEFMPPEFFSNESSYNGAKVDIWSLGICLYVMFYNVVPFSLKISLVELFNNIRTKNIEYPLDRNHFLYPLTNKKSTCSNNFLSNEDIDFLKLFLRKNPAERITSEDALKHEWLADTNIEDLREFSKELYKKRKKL
Chain of Calcium-dependent protein kinase 1 (Plasmodium falciparum (isolate 3D7)) (P62344 whole entry, looked up): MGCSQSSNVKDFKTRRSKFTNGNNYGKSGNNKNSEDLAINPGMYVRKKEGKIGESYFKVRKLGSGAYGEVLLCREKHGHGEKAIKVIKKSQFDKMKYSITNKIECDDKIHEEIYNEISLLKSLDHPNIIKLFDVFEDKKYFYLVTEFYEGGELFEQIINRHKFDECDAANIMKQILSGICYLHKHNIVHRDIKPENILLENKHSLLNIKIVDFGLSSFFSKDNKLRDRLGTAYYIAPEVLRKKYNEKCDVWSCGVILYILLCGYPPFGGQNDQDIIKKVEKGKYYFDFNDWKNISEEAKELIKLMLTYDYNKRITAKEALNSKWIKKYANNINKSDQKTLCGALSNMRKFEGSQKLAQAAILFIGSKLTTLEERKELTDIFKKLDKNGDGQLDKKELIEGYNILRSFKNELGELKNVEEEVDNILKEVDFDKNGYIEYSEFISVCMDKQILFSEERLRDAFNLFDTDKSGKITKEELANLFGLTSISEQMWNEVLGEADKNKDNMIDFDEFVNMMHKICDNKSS
Chain of L-lactate dehydrogenase (Plasmodium falciparum (isolate CDC / Honduras)) (Q27743 whole entry, looked up): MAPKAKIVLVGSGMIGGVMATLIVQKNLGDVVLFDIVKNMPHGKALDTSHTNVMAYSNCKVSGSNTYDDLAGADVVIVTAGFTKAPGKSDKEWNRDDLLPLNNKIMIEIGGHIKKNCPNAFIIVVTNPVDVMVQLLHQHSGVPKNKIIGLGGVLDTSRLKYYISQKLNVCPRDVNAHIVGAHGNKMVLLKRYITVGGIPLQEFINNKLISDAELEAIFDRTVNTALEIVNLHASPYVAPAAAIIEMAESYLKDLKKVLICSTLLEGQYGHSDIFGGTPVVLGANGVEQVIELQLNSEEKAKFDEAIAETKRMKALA

As to `CCCCNCc1ccc(-c2nc(CN(Cc3ccc(Cl)c(Cl)c3)S(=O)(=O)c3ccc(NC(C)=O)cc3)cs2)cc1`, the results for the growth inhibition in experiment [1] and in experiment [4] were 20% and 96% (active), respectively. Moreover, the inhibition in experiment [2] is 30%; in experiment [3], 5%. Further, the result in experiment [5], in experiment [6], in experiment [7] and in experiment [8] was inactive.
As to `CCCc1cc(Cc2cnc(N)nc2N)cc(OC)c1OC`, the growth inhibition in experiment [1] is 4%; in experiment [4] it was 87% (active). Also, the inhibition in experiment [2] was 2%; in experiment [3] it was 6%. For the same compound, the result in experiment [5], in experiment [6], in experiment [7] and in experiment [8] was inactive.
As for `CCCCCCCC1CC(CC(=O)Nc2ccnc3ccc(OC)cc23)CN1C(=O)OC(C)(C)C` (stereo not drawn), the results for the growth inhibition in experiment [1] and in experiment [4] were 34% and 100% (active), respectively. The inhibition in experiment [2] is 1%; in experiment [3], 3%. Also, the result in experiment [5], in experiment [6], in experiment [7] and in experiment [8] was inactive.
For the compound `CC1(C)N=C(N)N=C(N)N1OCCCOc1c(Cl)cc(Cl)cc1Cl`, the growth inhibition in experiment [1] is 97% (active); in experiment [4] it was 94% (active). The values for the inhibition in experiment [2] and in experiment [3] were 65% (active) and -2%, respectively. The result in experiment [5], in experiment [6], in experiment [7] and in experiment [8] was inactive.
Consider `COc1cc(F)c2ncc(Cl)c(C(O)CN3CCC(NC(=O)c4ccc5c(n4)NC(=O)CO5)CC3)c2c1` (stereo not drawn), for which the growth inhibition is 100% (active) in experiment [1] and 102% (active) in experiment [4]. Further, the figures for the inhibition in experiment [2] and in experiment [3] were 22% and -1%, respectively. For the same compound, the outcome in experiment [5], in experiment [6], in experiment [7] and in experiment [8] was inactive.
In the case of `Cc1cc(-c2cc(Cl)ccc2Cl)no1`, the growth inhibition in experiment [1] is 97% (active); in experiment [4], 96% (active). Moreover, the inhibition in experiment [2] is 36%; in experiment [3], -8%. Further, the outcome in experiment [5], in experiment [6], in experiment [7] and in experiment [8] was inactive.
Consider `CCN(CC(C)O)C(=O)c1ccc(-c2cccc(-c3nc4c(C)cccc4[nH]3)c2)cc1` (stereo not drawn), for which the results for the growth inhibition in experiment [1] and in experiment [4] were 32% and 100% (active), respectively. In addition, the figures for the inhibition in experiment [2] and in experiment [3] were 28% and -2%, respectively. Besides, the result in experiment [5], in experiment [6], in experiment [7] and in experiment [8] was inactive.
Consider `NC1CCN(Cc2ccc(-c3ccc(-c4nc5ccccc5[nH]4)s3)cc2)C1` (stereo not drawn), for which the growth inhibition in experiment [1] was 99% (active); in experiment [4] it was 101% (active). Besides, the results for the inhibition in experiment [2] and in experiment [3] were 32% and -6%, respectively. In addition, the outcome in experiment [5], in experiment [6], in experiment [7] and in experiment [8] was inactive.
Consider `CC(C)c1ccc(S(=O)(=O)N(c2ccc3c(c2)OCO3)C2CCN(Cc3ccccc3)C2)cc1` (stereo not drawn), for which the values for the growth inhibition in experiment [1] and in experiment [4] were 92% (active) and 100% (active), respectively. For the same compound, the inhibition was 1% in experiment [2] and 0% in experiment [3]. Further, the outcome in experiment [5], in experiment [6], in experiment [7] and in experiment [8] was inactive.
With `Cc1cc(Cc2ccc(S(=O)(=O)c3cc4c(cc3O)CCN(C)CC4)cc2)ccc1Cl`, the growth inhibition in experiment [1] is 12%; in experiment [4], 96% (active). For the same compound, the inhibition is 7% in experiment [2] and 0% in experiment [3]. Moreover, the outcome in experiment [5], in experiment [6], in experiment [7] and in experiment [8] was inactive.
As to `CN1CCCC1CCNCc1cccc(-c2cnc(N3CCCC(C)(C)C3)nc2)c1` (stereo not drawn), the growth inhibition in experiment [1] is 95% (active); in experiment [4] it was 98% (active). Moreover, the inhibition was 99% (active) in experiment [2] and 5% in experiment [3]. For the same compound, the outcome in experiment [5], in experiment [6], in experiment [7] and in experiment [8] was inactive.
`Cc1c(CNCCCNc2nc3cscc3[nH]2)sc(C(F)F)c1Br`: the growth inhibition in experiment [1] is 11%; in experiment [4], 99% (active). The inhibition in experiment [2] and in experiment [3] was 1% each time. The result in experiment [5], in experiment [6], in experiment [7] and in experiment [8] was inactive.
For the compound `COc1ccc2nccc(CCC3(O)CCC(NCc4cc5c(cc4F)SCC(=O)N5)CC3)c2c1` (stereo not drawn), the figures for the growth inhibition in experiment [1] and in experiment [4] were 48% and 87% (active), respectively. Moreover, the inhibition in experiment [2] was 9%; in experiment [3], -2%. Also, the result in experiment [5], in experiment [6], in experiment [7] and in experiment [8] was inactive.
For `Oc1ccc(CCNCCCCCCNCCc2ccc(-c3ccccc3)cc2)cc1O`, the results for the growth inhibition in experiment [1] and in experiment [4] were 8% and 101% (active), respectively. Moreover, the inhibition in experiment [2] was 72% (active); in experiment [3], 1%. Moreover, the outcome in experiment [5], in experiment [6], in experiment [7] and in experiment [8] was inactive.
For the compound `COc1cccc(NC(=O)NCCNc2ccnc(Nc3ccc(F)cc3)n2)c1`, the growth inhibition was 1% in experiment [1] and 94% (active) in experiment [4]. Moreover, the figures for the inhibition in experiment [2] and in experiment [3] were 18% and 4%, respectively. Also, the outcome in experiment [5], in experiment [6], in experiment [7] and in experiment [8] was inactive.
`CCCCCCOc1ccccc1C(=O)NCCOc1ccc(Cl)cc1`: the results for the growth inhibition in experiment [1] and in experiment [4] were 37% and 84% (active), respectively. In addition, the inhibition in experiment [2] was 16%; in experiment [3], 4%. Further, the outcome in experiment [5], in experiment [6], in experiment [7] and in experiment [8] was inactive.
Consider `Cc1cc(NC(=O)Nc2ccc(C(C)C)cc2)c2ccccc2n1`, for which the growth inhibition is 16% in experiment [1] and 99% (active) in experiment [4]. Moreover, the inhibition in experiment [2] was 7%; in experiment [3], -1%. For the same compound, the outcome in experiment [5], in experiment [6], in experiment [7] and in experiment [8] was inactive.
In the case of `COc1ccc2nccc([C@@H](O)CN3CCC(NC(=O)C(c4cc5ccccc5s4)N4CCN(c5ccccc5OC)CC4)CC3)c2c1` (stereo partly drawn), the results for the growth inhibition in experiment [1] and in experiment [4] were 88% (active) and 100% (active), respectively. For the same compound, the inhibition was 21% in experiment [2] and -2% in experiment [3]. Further, the result in experiment [5], in experiment [6], in experiment [7] and in experiment [8] was inactive.
Consider `CCCCN(CCCC)CCOc1cc2c(cc1OC)CCN2C(=O)/C=C/c1ccccc1Cl`, for which the growth inhibition in experiment [1] was 31%; in experiment [4], 87% (active). Moreover, the results for the inhibition in experiment [2] and in experiment [3] were 13% and 0%, respectively. In addition, the outcome in experiment [5], in experiment [6], in experiment [7] and in experiment [8] was inactive.
Take `COc1ccc(CCCON2C(N)=NC(N)=NC2(C)C)cc1`: the growth inhibition is 94% (active) in experiment [1] and 95% (active) in experiment [4]. Further, the results for the inhibition in experiment [2] and in experiment [3] were 61% (active) and -1%, respectively. For the same compound, the outcome in experiment [5], in experiment [6], in experiment [7] and in experiment [8] was inactive.
With `C[C@@H](NC(=O)NC(CCN1CCC2(CC1)CN(S(C)(=O)=O)c1ccccc12)c1ccc(Cl)c(Cl)c1)c1ccccc1` (stereo partly drawn), the growth inhibition in experiment [1] was 88% (active); in experiment [4], 92% (active). Further, the inhibition in experiment [2] is 15%; in experiment [3] it was 3%. Besides, the outcome in experiment [5], in experiment [6], in experiment [7] and in experiment [8] was inactive.

What is called inhibition is the change of the read-out against control, counted positive when it falls.

Values taken from PubChem BioAssay.
